# Screening results as filed in PubChem.
# SRC2 TRFRET art: counter-screen for PPARgamma SRC-2 recruitment agonists: TR-FRET artefact; stronger effect = higher value; TR-FRET ratio at 8 µM; 200,000 tested, 0.4% active
# PPARg SRC-1 ag: agonists of human PPARgamma SRC-1 coactivator recruitment | P37231 | PPARgamma-SRC-1 coactivator recruitment biochemical assay | activation, % at 8 µM | 200,000 tested, 0.41% active | AID 631; in the data active = activation above about 19%;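 note: 0% = DMSO and 100% = reference agonist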
# Target sequence (P37231 whole entry, looked up): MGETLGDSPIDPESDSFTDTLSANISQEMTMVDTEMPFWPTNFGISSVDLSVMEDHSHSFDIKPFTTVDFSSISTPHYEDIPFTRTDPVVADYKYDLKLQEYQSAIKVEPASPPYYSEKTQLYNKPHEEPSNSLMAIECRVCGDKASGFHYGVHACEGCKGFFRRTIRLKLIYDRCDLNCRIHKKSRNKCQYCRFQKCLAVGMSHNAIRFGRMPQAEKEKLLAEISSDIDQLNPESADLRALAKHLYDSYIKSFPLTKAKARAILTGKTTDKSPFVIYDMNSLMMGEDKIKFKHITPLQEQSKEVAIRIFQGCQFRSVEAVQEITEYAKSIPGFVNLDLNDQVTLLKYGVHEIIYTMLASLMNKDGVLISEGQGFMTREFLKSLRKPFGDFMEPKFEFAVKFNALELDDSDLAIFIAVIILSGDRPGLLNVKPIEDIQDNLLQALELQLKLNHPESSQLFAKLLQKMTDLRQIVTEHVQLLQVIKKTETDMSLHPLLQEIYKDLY
# SRC1 TRFRET art: counter-screen for PPARgamma SRC-1 recruitment agonists: TR-FRET artefact | TR-FRET detection artefact counter-screen, emission ratio; stronger effect = higher value | TR-FRET ratio at 8 µM | 99,000 tested, 0.34% active | AID 1051; in the data active = TR-FRET ratio above about 2300
# SRC3 TRFRET art: counter-screen for PPARgamma SRC-3 recruitment agonists: TR-FRET artefact; PPARgamma/SRC-3 format; stronger effect = higher value; TR-FRET ratio at 8 µM; 99,000 tested, 0.39% active; AID 1048
# PPARg SRC3 recr: agonists of human PPARgamma SRC-3 coactivator recruitment | P37231 | biochemical PPARgamma/SRC-3 coactivator recruitment assay | activation, % at 8 µM | 200,000 tested, 0.26% active | AID 731; in the data active = activation above about 23%;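 note: 0% = DMSO and 100% = reference agonist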
# PPARg SRC-2 ag: agonists of SRC-2 recruitment by human PPARgamma; P37231; PPARgamma LBD-SRC-2 recruitment, biochemical; activation, % at 8 µM; 200,000 tested, 0.34% active; in the data active = activation above about 22%;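 note: 0% = vehicle and 100% = reference agonist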
# * = called active by the depositor; . = no result given. This is a sample that favours compounds with a hit; in the whole collection about 0.84% have one here. Cut-off read from the data, not from the text of the source, unless noted: active = TR-FRET ratio above about 2000; inactive = the rest.
SMILES,SRC2 TRFRET art,PPARg SRC-1 ag,SRC1 TRFRET art,SRC3 TRFRET art,PPARg SRC3 recr,PPARg SRC-2 ag
CCOC(=O)c1c(NC(=O)C(C)Sc2cn(C)c3ccccc23)sc2c1CCC2 (centres undefined),1483,9.6,1794,1894,5.3,24.3*
CCOC(=O)c1nn(-c2ccc(Cl)cc2)c2nc(-c3ccc(C)cc3)c(C#N)c(=O)n12,1733,7.5,.,.,51.9*,-0.4
COc1ccccc1CN(C)C(=O)c1ccc2c(c1)NC(=O)CS2,1488,-3.5,.,.,47.9*,7.6
O=C(c1ccc(Br)cc1)c1sc(N2CCOCC2)nc1-c1ccccc1,1756,14.9,2046,2783*,10.5,14.6
CN(CP(=O)(O)CN(C)S(C)(=O)=O)S(C)(=O)=O,1670,20.6*,.,.,3.8,1.3
CCOc1cc(/C=N/NC(=O)c2ccc(O)cc2)ccc1Oc1nc(Cl)ncc1F,1608,13.1,2558*,1632,5.0,9.0
CCCOC(=O)c1c(NC(=O)CCCn2nc([N+](=O)[O-])cc2C)sc(C(=O)OC)c1C,1457,-6.1,1625,1556,-1.3,-0.4
CNc1nc(-c2c[nH]c3ccccc23)cs1,1433,5.3,.,.,13.7,6.3
O=C(N/N=C(\Cc1ncc[nH]1)c1ccccc1)c1cccnc1,1510,4.2,1624,1466,-0.1,-3.1
CCNc1nc(Oc2ccc(F)cc2)cc(C(F)(F)F)n1,1629,-3.0,1898,1498,4.0,4.1
CC(C)(C)c1ccc(C(=O)NCC(=O)OCC(=O)c2ccc3c(c2)-c2ccccc2C3)cc1,2064*,0.7,2576*,1890,1.8,7.3
Cc1cccc(CSc2nc3c(c(-c4cccs4)c2C#N)CN(C)CC3)c1,1415,-0.7,1666,1672,-4.2,0.7
CCc1c(C)sc2nc(C(C)C)nc(SCC(=O)N3CCc4ccccc4C3)c12,1382,6.5,.,.,4.3,0.3
COC(=O)c1ccc2c(c1)NC(=O)CS2,1672,1.5,1887,1558,-1.7,6.8
O=C(CSc1nnc(-c2ccco2)n1-c1ccccc1)N1CCc2ccccc21,1562,13.1,.,.,5.8,1.8
COc1cccc(-c2csc(N3CCN(C(=O)NC45CC6CC(CC(C6)C4)C5)CC3)n2)c1,2123*,0.3,.,.,11.5,-0.4
Clc1ccc(-c2ccc(C=Nc3ccc(N4CCOCC4)cc3)o2)c(Cl)c1,2149*,7.3,2177,1761,1.7,12.8
CC(=O)c1cccc(NC(=O)N2CCC(NC(=O)C34CC5CC(CC(C5)C3)C4)CC2)c1,1558,-2.7,1899,1553,-3.8,-1.6
CSC1=NCCN1C(=O)C12CC3CC(CC(C3)C1)C2,1466,1.1,1458,1435,-3.4,-1.8
O=C(Nc1ccc(S(=O)(=O)NCc2ccccc2)cc1)c1ccc(Br)o1,1689,-4.3,.,.,15.7,-1.8
CCOCCCNCc1ccc(OC)c(OC)c1,2500*,4.7,.,.,-3.9,34.4*
COc1ccc(-c2nc(N3CCCCCC3)sc2C(=O)c2ccccc2)cc1,2098*,12.5,.,.,13.5,15.9
CN(C(=O)CO/N=C/c1ccc(Cl)cc1)c1ccccc1,1572,2.7,1757,1382,3.0,0.7
CCOC(=O)COc1ccc(/C=C2\NC(=S)N(CC)C2=O)cc1,3635*,-6.3,1582,1401,-0.1,94.0*
COC(=O)c1cc(COC(=O)c2nc3nccc(C)n3n2)oc1C,1459,-7.5,1786,1468,0.4,4.5
COc1ccc(-c2csc3nc(C)nc(N4CCN(c5ccc(C(C)=O)cc5)CC4)c23)cc1OC,1584,1.9,1874,2053*,0.5,-0.5
Cc1cc(NC(=O)CN2C(=O)NC3(CCC(C)CC3)C2=O)no1 (centres undefined),1764,5.0,2022,1468,5.1,22.3*
Cc1ccc(S(=O)(=O)Nc2ccc(-c3csc(-c4ccccc4)n3)cc2)cc1,1791,11.5,2042,2149*,6.4,5.6
Cc1nnc(SC(C)C(=O)Nc2ccc(Cl)cn2)n1Cc1ccccc1 (centres undefined),1728,4.3,1869,1631,-0.1,1.5
